# PubChem BioAssay (Tox21)
# Calls of active or inactive are those of the source. The call rests on the fitted dose curve; in most records, active means well fitted curve in the direction sought with a large enough effect in the repeat runs; inconclusive means weak or mixed curves; inactive means flat fitted curve, though single readings scatter.
# Assay: qHTS assay to test for compound auto fluorescence at 590 nm (red) in HEK293 cells (AID 720679)
# Details: red autofluorescence 540/590 nm; series mostly up to 46 µM; fluorescence, % of fluorescent control: at the top concentration
# Source text: National Center for Advancing Translational Sciences [NCATS]
# NIH Chemical Genomics Center [NCGC]
# U.S. Environmental Protection Agency [EPA]
# National Institutes of Environmental Health Sciences [NIEHS]
# National Toxicology Program [NTP]
# U.S. Food and Drug Administration [FDA]
# Compound auto fluorescence often interferes with screening of the compound library against various biological targets and signaling pathways. Some of these compounds may have fluorophoric properties. Such properties may interfere with the assay outputs resulting in false positives and/or negatives. To decrease such complications and ensure the compound activities are relevant in terms of biological response, the Tox21 10K compound library was screened for auto fluorescence.
# From the fluorophores used as reporter signals in our screening assays, the auto fluorescence equivalencies of compounds against three fluorophores have been evaluated: Triamterene, Fluorescein and Rose Bengal sodium for blue, green and red fluorescence, respectively. The fluorescence intensities were measured using Excitation/Emission wavelengths at 405/460nm, 485/535nm and 540/590nm for blue, green and red labels, respectively. This assay includes the red fluorescence data.
# Tox21 Assay Protocol Summary:
# 2,000 HEK293 cells in 5 uL of culture medium containing 10% dialyzed FBS per well were dispensed into black wall/clear bottom 1536-well plates using a Multidrop Combi Dispenser (Thermo Scientific). The assay plates were incubated for 4-5 hr at 37C to allow cell attachment to the well bottom, followed by the transfer of 23 nL compound or DMSO vehicle by a pintool work station (Kalypsys, San Diego, CA). After the assay plates were incubated overnight at 37C and 5% CO2, fluorescence intensities in the assay plates were measured by an Envision (PerkinElmer, Shelton, CT) plate reader using three labels for measuring blue, green and red fluorescence at […] 460, 535 and 590nm respectively.
# On the % scale 0 is the no-effect control and ±100 the full control effect.
Compound,"fluorescence, % of fluorescent control",Potency
O=P(O)(O)OC(CO)CO,0.0137% (inactive),–
CN(C)CCC=C1c2ccccc2C(C)(C)c2ccccc21,-0.276% (inactive),–
CC(=O)N[C@@H]([C@@H](O)[C@H](O)[C@H](O)CO)[C@@H](O)CC(=O)C(=O)O,-0.164% (inactive),–
CCN(CC)Cc1cc(Nc2ccnc3cc(Cl)ccc23)ccc1O,-0.606% [at 18.6 µM] (inactive),–
O=C(O[C@H]1CN2CCC1CC2)N1CCc2ccccc2[C@@H]1c1ccccc1,0.0728% (inactive),–
O=C(NNCS(=O)(=O)O)c1ccncc1,0.406% (inactive),–
CC(C)(C)C1(O)CCN2CC3c4ccccc4CCc4cccc(c43)C2C1 (stereo not given),0.0637% (inactive),–
COC(=O)[C@@H](N)CS,0.0102% (inactive),–
COC(=O)[C@H]1[C@H]2C[C@@H]3c4[nH]c5cc(OC)ccc5c4CCN3C[C@H]2C[C@@H](OC(=O)/C=C/c2cc(OC)c(OC)c(OC)c2)[C@@H]1OC,0.0856% [at 18.6 µM] (inactive),–
CN1CCN2c3ncccc3Cc3ccccc3C2C1 (stereo not given),0.162% (inactive),–
CC(CN(C)C)CN1c2ccccc2Sc2ccc(C(F)(F)F)cc21 (stereo not given),-0.329% (inactive),–
C[C@H](CCCC(C)(C)O)[C@H]1CC[C@H]2[C@@H]3CC=C4C[C@@H](O)CC[C@]4(C)[C@H]3CC[C@]12C,-0.0215% (inactive),–
O=P(O)(O)C(Sc1ccc(Cl)cc1)P(=O)(O)O,-0.774% (inactive),–
CCOC(=O)C1=C(COCCN)NC(C)=C(C(=O)OC)C1c1ccccc1Cl (stereo not given),–,inactive
FC(F)(F)C(F)(F)C(F)(F)C(F)(F)C(F)(F)C(F)(F)F,-0.146% (inactive),–
O=C(c1cc2ccccc2o1)N1CCN(Cc2ccccc2)CC1,0.0149% (inactive),–
CC(O)[C@@H]1NC(=O)[C@H](CCCCN)NC(=O)[C@@H](Cc2c[nH]c3ccccc23)NC(=O)[C@H](Cc2ccccc2)NC(=O)[C@@H](NC(=O)[C@H](N)Cc2ccccc2)CSSC[C@@H](C(=O)N[C@H](CO)[C@@H](C)O)NC1=O (stereo not given in full),0.0467% (inactive),–
O=S(=O)(O)c1cc(O)c2c(N=Nc3ccc(Nc4ccccc4)c4c(S(=O)(=O)O)cccc34)cc(S(=O)(=O)O)cc2c1,0.0217% (inactive),–
C=CCOc1ccc(CC(=O)O)cc1Cl,-0.0178% (inactive),–
O=c1oc2cc(O)ccc2s1,0.0035% (inactive),–

Compound,"fluorescence, % of fluorescent control",Potency
C=CC[C@@H]1/C=C(\C)C[C@H](C)C[C@H](OC)[C@H]2O[C@@](O)(C(=O)C(=O)N3CCCC[C@H]3C(=O)O[C@H](/C(C)=C/[C@@H]3CC[C@@H](O)[C@H](OC)C3)[C@H](C)[C@@H](O)CC1=O)[C@H](C)C[C@@H]2OC,-0.146% (inactive),–
OC[C@H]1O[C@@H](O[C@H]2[C@H](O)[C@@H](O)[C@H](O)O[C@@H]2CO)[C@H](O)[C@@H](O)[C@@H]1O,-0.0374% (inactive),–
O=C1O[C@H]2[C@H](O)[C@@H]1OC(O)[C@H]2O (stereo not given in full),-0.0213% (inactive),–
CC1(C)C(\C=C/C=C\C=C/C=C2/N(CCCCS(=O)(=O)O)c3ccc4ccccc4c3C2(C)C)=[N+](CCCCS(=O)(=O)[O-])c2ccc3ccccc3c21,-0.168% (inactive),–
CCOc1ccc(N=Nc2ccc(N)cc2N)cc1,-0.951% (inactive),–
C[N@+]12CCCC[C@@H]1CCC(=C(c1cccs1)c1cccs1)C2,-0.0064% (inactive),–
CO[C@H]1C[C@H](O[C@@H]2/C(C)=C/C[C@@H]3C[C@@H](C[C@]4(CC[C@H](C)[C@@H](C5CCCCC5)O4)O3)OC(=O)[C@@H]3C=C(C)/C(=N/O)[C@H]4OC/C(=C\C=C\[C@@H]2C)[C@]43O)O[C@@H](C)[C@@H]1O,0.484% (inactive),–
C/C(=C(\CCOC(=O)c1ccccc1)SS/C(CCOC(=O)c1ccccc1)=C(/C)N(C=O)Cc1cnc(C)nc1N)N(C=O)Cc1cnc(C)nc1N,-1.53% (inactive),–
CN[C@@H]1[C@H](O[C@H]2[C@H](O[C@H]3[C@H](O)[C@@H](O)[C@H](N=C(N)N)[C@@H](O)[C@@H]3N=C(N)N)O[C@@H](C)[C@]2(O)C=O)O[C@@H](CO)[C@H](O)[C@H]1O,-0.0523% (inactive),–
C[Se]CCC(N)C(=O)O (stereo not given),0.197% (inactive),–
CC(C)=CCC/C(C)=C/C=C/C(C)=C/C=C/C(C)=C/C=C/C=C(C)/C=C/C=C(C)/C=C/C=C(\C)CCC=C(C)C,0.128% (inactive),–
CN[C@@H]1CCc2[nH]c3ccc(C(N)=O)cc3c2C1,-0.0646% (inactive),–
CCCCC(=O)O[C@H]1CC[C@H]2[C@@H]3CCc4cc(O)ccc4[C@H]3CC[C@]12C,0.0987% (inactive),–
COC(=O)[C@H]1[C@H]2C[C@@H]3c4[nH]c5ccccc5c4CCN3C[C@H]2C[C@@H](OC(=O)c2cc(OC)c(OC)c(OC)c2)[C@@H]1OC,–,inactive
CC(CN1c2ccccc2Sc2ccc(S(=O)(=O)N(C)C)cc21)N(C)C (stereo not given),0.0471% (inactive),–
O=C1N=C2SCCN2C(=O)C1Cc1ccc(Cl)cc1 (stereo not given),-0.226% (inactive),–
CS(=O)(=O)Nc1cc2occ(NC=O)c(=O)c2cc1Oc1ccccc1,0.213% (inactive),–
Cc1cccc(C)c1NC(=O)NC1=CCCN1C,0.304% (inactive),–
CC(C)[C@H](N)C(=O)OCC(CO)OCn1cnc2c(=O)[nH]c(N)nc21 (stereo not given in full),-0.952% (inactive),–
O=C(O)COc1ccc(CCNS(=O)(=O)c2ccccc2)s1,-0.244% (inactive),–
